Assay outcomes (PubChem)
miR122 inh: miR-122 suppressors via Renilla sensor increase, primary screen, cell-based, Huh7 psiCHECK-miR122, Renilla luciferase, single point; 0.14% of 340,000 active; 48 h; activation, % at 12.5 µM; AID 623901, 2012;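 active = mean activation of 30% or more, with every replicate also reaching 30%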;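 also: 0% = median of neutral control wells and 100% = median of positive control wells; higher luciferase signal means stronger suppression of miR-122 activity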
The depositor's hits bear a star. The entries come from a sample that favours hits as a whole.

For CCS(=O)(=O)Nc1ccc2c(c1)C(=O)N(C)C[C@@H](OC)[C@@H](C)CN[C@H](C)CO2 the results were miR122 inh -1.0.
Screening CO[C@H]1CN(C)C(=O)c2cc(NC(=O)Nc3ccccc3)ccc2OC[C@H](C)NC[C@H]1C returned miR122 inh -3.8.
N#Cc1cccc(NC(=O)Nc2cccs2)c1 was read as miR122 inh 35.8*.
CCC(=O)Nc1ccc2c(c1)OC[C@@H](C)N(C(=O)c1ccccc1F)C[C@H](C)[C@H](OC)CN(C)C2=O was read as miR122 inh -0.6.
`Cc1nn(Cc2ccc(Cl)c(Cl)c2)c(C)c1NC(=O)c1sc2ccccc2c1Cl` gave miR122 inh 32.3*.
Screening CCC(=O)N(C)C[C@@H]1Oc2ncc(C#Cc3ccccc3OC)cc2C(=O)N([C@@H](C)CO)C[C@H]1C returned miR122 inh 3.0.
CC(C)CC#Cc1cnc2c(c1)C(=O)N([C@@H](C)CO)C[C@@H](C)[C@H](CN(C)C(=O)CC1CC1)O2 was read as miR122 inh 8.5.
`CNC[C@@H]1Oc2cc(C#CCC3CCCC3)ccc2S(=O)(=O)N([C@@H](C)CO)C[C@H]1C` gave miR122 inh -9.6.
Screening CCCNC(=O)N1C[C@@H]2[C@H](c3ccccc31)[C@@H](CO)N2C(=O)C1CCOCC1 returned miR122 inh 39.2*.
For C[C@@H]1CN([C@@H](C)CO)C(=O)c2cc(-c3cccc(F)c3)cnc2O[C@@H]1CN(C)Cc1ccncc1 the results were miR122 inh 1.1.
Screening CC(C)CC#Cc1cnc2c(c1)C(=O)N([C@@H](C)CO)C[C@@H](C)[C@@H](CN(C)C(=O)Cc1ccccc1)O2 returned miR122 inh 9.2.
Screening C[C@H](CO)N1C[C@H](C)[C@@H](CN(C)C(=O)C2CCCCC2)Oc2ncc(C3=CCCC3)cc2C1=O returned miR122 inh 2.3.
`C[C@H]1CN([C@@H](C)CO)C(=O)c2cc(-c3cccnc3)cnc2O[C@H]1CN(C)C(=O)Nc1ccc(F)cc1` gave miR122 inh 6.3.
Screening CO[C@@H]1CN(C)C(=O)c2cc(NC(=O)NC(C)C)ccc2OC[C@H](C)N(C(=O)NC(C)C)C[C@H]1C returned miR122 inh 0.5.
C[C@@H]1CN([C@@H](C)CO)C(=O)c2cc(/C=C/c3ccccc3)cnc2O[C@H]1CN(C)C(=O)C1CCOCC1 was read as miR122 inh -3.3.
Screening C[C@H]1CN([C@@H](C)CO)C(=O)c2cc(-c3cccnc3)cnc2O[C@@H]1CN(C)C(=O)Nc1ccc(F)cc1 returned miR122 inh 8.6.
Cc1cc(C)cc(NC(=O)c2ccc(CSc3nnc(C)s3)cc2)c1 was read as miR122 inh 33.9*.
For CCC(=O)N(C)C[C@H]1Oc2cc(-c3cccc(C#N)c3)ccc2S(=O)(=O)N([C@H](C)CO)C[C@@H]1C the results were miR122 inh 1.9.
`COc1cccc(-c2cnc3c(c2)C(=O)N([C@@H](C)CO)C[C@H](C)[C@H](CN(C)CC2CCOCC2)O3)c1` gave miR122 inh 8.4.
CO[C@H]1CN(C)C(=O)c2cc(NS(=O)(=O)CC(F)(F)F)ccc2OC[C@H](C)N(C)C[C@@H]1C was read as miR122 inh -9.4.
For COCC#Cc1cnc2c(c1)C(=O)N([C@H](C)CO)C[C@H](C)[C@@H](CN(C)C(=O)Nc1ccccc1OC)O2 the results were miR122 inh -55.1.
C[n+]1c2cc(N)ccc2cc2ccc(N)cc21 was read as miR122 inh 76.0*.
For CN(C(=O)C12CC3CC(CC(C3)C1)C2)C1CCS(=O)(=O)C1 (configuration not stated) the results were miR122 inh 36.2*.
`CCN(C[C@H]1[C@H](c2ccccc2)[C@@H](CO)N1C(=O)COC)S(C)(=O)=O` gave miR122 inh -91.7.
`COc1ccc(-c2ccc3c(c2)O[C@H](CN(C)C(=O)Nc2ccccc2F)[C@H](C)CN([C@@H](C)CO)S3(=O)=O)cc1` gave miR122 inh 31.8*.
CCCNC(=O)C[C@@H]1CC[C@H]2[C@H](COc3ccc(NC(=O)Nc4ccccc4F)cc3C(=O)N2C)O1 was read as miR122 inh -100.0.
`CC(C)CC#Cc1cnc2c(c1)C(=O)N([C@H](C)CO)C[C@H](C)[C@@H](CN(C)C(=O)Nc1cc(F)ccc1F)O2` gave miR122 inh 9.8.
CNC[C@H]1Oc2cc(C#C[C@H](C)O)ccc2S(=O)(=O)N([C@H](C)CO)C[C@@H]1C was read as miR122 inh -1.3.
`COCC(=O)N1[C@@H](CO)[C@@H]2c3ccccc3N(C(=O)c3cccnc3)C[C@@H]21` gave miR122 inh 41.7*.
CCCN(C)C[C@H]1Oc2cc(C#Cc3ccccc3F)ccc2S(=O)(=O)N([C@@H](C)CO)C[C@H]1C was read as miR122 inh -2.2.
`C[C@H](CO)N1C[C@H](C)[C@H](CN(C)C(=O)c2cnccn2)Oc2ncc(C#Cc3ccccn3)cc2C1=O` gave miR122 inh 6.8.
Screening C[C@@H]1CN([C@@H](C)CO)C(=O)c2cc(-c3cccc(F)c3)cnc2O[C@H]1CN(C)Cc1cncnc1 returned miR122 inh 1.5.
COc1ccc(-c2cc(C3CCN(c4ccc(C(C)=O)cc4[N+](=O)[O-])CC3)[nH]n2)cc1 was read as miR122 inh 44.6*.
Screening C[C@@H]1CN([C@@H](C)CO)C(=O)c2cc(C#CCc3ccccc3)cnc2O[C@H]1CN(C)Cc1ccccn1 returned miR122 inh 8.3.
C[C@H](CO)N1C[C@H](C)[C@H](CN(C)C(=O)c2ccccn2)Oc2ncc(-c3ccc(F)cc3)cc2C1=O was read as miR122 inh 6.9.
Screening CCC(=O)N(C)C[C@@H]1Oc2ncc(-c3cccc(OC)c3)cc2C(=O)N([C@H](C)CO)C[C@@H]1C returned miR122 inh -28.7.
`CCCC(=O)Nc1ccc2c(c1)OC[C@@H](C)N(C)C[C@H](C)[C@@H](OC)CN(C)C2=O` gave miR122 inh -3.2.
C[C@H]1CN([C@@H](C)CO)C(=O)c2cc(-c3ccc(C#N)cc3)cnc2O[C@H]1CN(C)C(=O)Nc1ccc(C(F)(F)F)cc1 was read as miR122 inh 37.0*.
`O=[N+]([O-])c1ccc(O)c(/C=N/Nc2ccc(Cl)nn2)c1` gave miR122 inh 45.8*.
CCCNC(=O)N(C)C[C@H]1Oc2ncc(/C=C/c3ccccc3)cc2C(=O)N([C@@H](C)CO)C[C@H]1C was read as miR122 inh -7.9.
COCC(=O)N(C)C[C@H]1Oc2cc(-c3cccc(F)c3)ccc2S(=O)(=O)N([C@H](C)CO)C[C@H]1C was read as miR122 inh 13.7.
`Cc1ccc(-c2cnc3c(c2)C(=O)N([C@@H](C)CO)C[C@H](C)[C@H](CN(C)Cc2ccccc2F)O3)cc1` gave miR122 inh -0.1.
COc1ccccc1-c1cnc2c(c1)C(=O)N([C@@H](C)CO)C[C@H](C)[C@@H](CN(C)CC1CCCC1)O2 was read as miR122 inh 6.2.
For O=C(/C=C/Nc1cccc([N+](=O)[O-])c1)c1cccs1 the results were miR122 inh -92.8.
For C[C@H](CO)N1C[C@H](C)[C@@H](CN(C)Cc2ccc3c(c2)OCO3)Oc2c(NC(=O)NC3CCCCC3)cccc2C1=O the results were miR122 inh -94.9.
For C[C@H]1CN([C@@H](C)CO)C(=O)c2cc(-c3cccc(F)c3)cnc2O[C@H]1CN(C)Cc1ccncc1 the results were miR122 inh 3.3.
Screening C[C@@H]1CN([C@@H](C)CO)C(=O)c2cc(-c3cccc(F)c3)cnc2O[C@@H]1CN(C)C(=O)Nc1ccccc1F returned miR122 inh -8.6.
